The nature of test [1]: qHTS assay to identify small molecule antagonists of the glucocorticoid receptor (GR) signaling pathway - cell viability counter screen (AID 720693). Further: nearly all actives have a fitted effect of over 55% in size. A general note: Quantitative high-throughput screening tests each substance at several concentrations.
Test [2] is described as follows: qHTS assay for identifying genotoxic compounds that show differential cytotoxicity against isogenic chicken DT40 cell lines with known DNA damage response pathways - wild type cell line (AID 743012). Further: nearly all actives have a fitted effect of over 60% in size. Further: potency means the concentration at half of the fitted maximal effect. In a few lines: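 300 wt DT40 cells/well; cpd (DMSO) pintool-transferred after ~0.5 h at 37 C/5% CO2; 40 h incubation; CellTiter-Glo added, 30 min RT; luminescence read.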

Test [3] can be described thus: qHTS assay for identifying genotoxic compounds that show differential cytotoxicity against isogenic chicken DT40 cell lines with known DNA damage response pathways - Rev3 mutant cell line (AID 743014). Further: nearly all actives have a fitted effect of over 55% in size. Further: potency means the concentration at half of the fitted maximal effect.
Test [4] can be described thus: qHTS assay for identifying genotoxic compounds that show differential cytotoxicity against isogenic chicken DT40 cell lines with known DNA damage response pathways - Rad54/Ku70 mutant cell line (AID 743015). Further: nearly all actives have a fitted effect of over 60% in size. Further: potency means the concentration at half of the fitted maximal effect.
Test [5] is described as follows: qHTS assay to identify small molecule antagonists of the androgen receptor (AR) signaling pathway - cell viability counter screen (AID 743033; further: nearly all actives have a fitted effect of over 45% in size).
A short description of test [6]: qHTS assay to identify small molecule antagonists of the androgen receptor (AR) signaling pathway using the MDA cell line - cell viability counter screen (AID 743041; further: nearly all actives have a fitted effect of over 45% in size). In a few lines: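 qHTS viability read-out; MDA-kb2 AR-luc; R1881-stimulated; 16 h exposure at 37C, 0% CO2; CellTiter-Fluor, 30 min; fluorescence intensity.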

SMILES strings stand for the structures. Records with an inconclusive call do not appear. Calls of active or inactive are those of the source. The call rests on the fitted dose curve; in most records, active means well fitted curve in the direction sought with a large enough effect in the repeat runs; inconclusive means weak or mixed curves; inactive means no such curve, though single readings can be large; an effect the other way counts as inactive or inconclusive.

The values that follow come from PubChem BioAssay (Tox21).

`O=C1O[C@H]2[C@H](O)[C@@H]1OC(O)[C@H]2O` (stereo partly specified): the Potency entry in test [1], in test [2], in test [3], in test [4], in test [5] and in test [6] was “inactive” in each case.

Regarding `CCCCC[C@H](O)/C=C/[C@@H]1[C@H]2C/C(=C/CCCC(=O)O)O[C@H]2C[C@H]1O`, the Potency result in test [1], in test [2], in test [3], in test [4], in test [5] and in test [6] was “inactive” in each case.

As to `CC(=O)N(CC(C)C(=O)O)c1c(I)cc(I)c(N)c1I` (stereo unspecified), the Potency result in test [1], in test [2], in test [3], in test [4], in test [5] and in test [6] was “inactive” each time.

In the case of `CCCc1ccc(C(=O)O)cc1`, the Potency result in test [1], in test [2], in test [3], in test [4], in test [5] and in test [6] was “inactive” throughout.

Take `CC(C)(C)CC(=O)OCC(=O)[C@@]12OC(C)(C)O[C@@H]1C[C@H]1[C@@H]3CCC4=CC(=O)C=C[C@]4(C)[C@@]3(F)[C@@H](O)C[C@@]12C`: the Potency result in test [1], in test [2], in test [3], in test [4], in test [5] and in test [6] was “inactive” each time.

For the molecule `CC(O)[C@@H]1NC(=O)[C@H](CCCCN)NC(=O)[C@@H](Cc2c[nH]c3ccccc23)NC(=O)[C@H](Cc2ccccc2)NC(=O)[C@@H](NC(=O)[C@H](N)Cc2ccccc2)CSSC[C@@H](C(=O)N[C@H](CO)[C@@H](C)O)NC1=O` (stereo partly specified), the Potency result in test [1], in test [2], in test [3], in test [4], in test [5] and in test [6] was “inactive” throughout.

In the case of `CN1[C@@H]2CCC[C@H]1CC(NC(=O)c1nn(C)c3ccccc13)C2` (stereo partly specified), the Potency result in test [1], in test [2], in test [3], in test [4], in test [5] and in test [6] was “inactive” each time.

Take `CC(=O)Oc1c(C)cc(OCC(O)CNC(C)C)c(C)c1C` (stereo unspecified): the Potency result in test [1], in test [2], in test [3], in test [4], in test [5] and in test [6] was “inactive” throughout.

As for `COc1cc(S(C)=O)ccc1-c1nc2ncccc2[nH]1` (stereo unspecified), the Potency result in test [1], in test [2], in test [3], in test [4], in test [5] and in test [6] was “inactive” each time.

Regarding `OCCO[C@@H]1[C@@H](O)[C@H](O)[C@@H](CO)O[C@@H]1O`, the Potency result in test [1], in test [2], in test [3], in test [4], in test [5] and in test [6] was “inactive” throughout.

Consider `NC(N)=NCC1COc2ccccc2O1` (stereo unspecified), for which the Potency result in test [1], in test [2], in test [3], in test [4], in test [5] and in test [6] was “inactive” each time.

With `CC[C@H](CC[C@@H](C)[C@H]1CC[C@H]2[C@@H]3CC=C4C[C@@H](O)CC[C@]4(C)[C@H]3CC[C@]12C)C(C)C`, the Potency entry in test [1], in test [2], in test [3], in test [4], in test [5] and in test [6] was “inactive” each time.

For `N[C@@H](C(=O)N[C@@H]1C(=O)N2C(C(=O)O)=C(Cl)CC[C@H]12)c1ccccc1`, the Potency entry in test [1], in test [2], in test [3], in test [4], in test [5] and in test [6] was “inactive” throughout.

`CC(=O)[C@@]1(O)CC[C@H]2[C@@H]3C=C(Cl)C4=CC(=O)[C@@H]5C[C@@H]5[C@]4(C)[C@H]3CC[C@@]21C`: the Potency result in test [1], in test [2], in test [3], in test [4], in test [5] and in test [6] was “inactive” in each case.

In the case of `O=C(CO)[C@@H](O)[C@H](O)[C@@H](O)C(=O)O`, the Potency result in test [1], in test [2], in test [3], in test [4], in test [5] and in test [6] was “inactive” in each case.

Consider `c1ccc2c(c1)Sc1ccccc1N2CCN1CCCC1`, for which the Potency entry in test [1], in test [5] and in test [6] was “inactive” each time. Further, the Potency was 10.6 µM (active) in test [2], 8.41 µM (active) in test [3] and 16.8 µM (active) in test [4].

For the molecule `CCCC(=O)O[C@]1(C(=O)COC(=O)CC)[C@@H](C)C[C@H]2[C@@H]3CCC4=CC(=O)C=C[C@]4(C)[C@@]3(F)[C@@H](O)C[C@@]21C`, the Potency result in test [1], in test [5] and in test [6] was “inactive” in each case. Besides, the Potency in test [2] is 29.8 µM (active); in test [3], 29.8 µM (active); in test [4], 26.6 µM (active).

For `CO[C@H]1C[C@H](O[C@@H]2/C(C)=C/C[C@@H]3C[C@@H](C[C@]4(CC[C@H](C)[C@@H](C5CCCCC5)O4)O3)OC(=O)[C@@H]3C=C(C)/C(=N/O)[C@H]4OC/C(=C\C=C\[C@@H]2C)[C@]43O)O[C@@H](C)[C@@H]1O`, the Potency entry in test [1], in test [2], in test [3], in test [4], in test [5] and in test [6] was “inactive” each time.

`O=C1N=C2SCCN2C(=O)C1Cc1ccc(Cl)cc1` (stereo unspecified): the Potency entry in test [1], in test [2], in test [3], in test [4], in test [5] and in test [6] was “inactive” throughout.

With `CC1(C)C2CC[C@]3(C)[C@H](C(=O)C=C4[C@@H]5C[C@@](C)(C(=O)O)CC[C@]5(C)CC[C@]43C)[C@@]2(C)CC[C@@H]1O[C@H]1O[C@H](C(=O)O)[C@@H](O)[C@H](O)[C@H]1O[C@@H]1O[C@H](C(=O)O)[C@@H](O)[C@H](O)[C@H]1O` (stereo partly specified), the Potency entry in test [1], in test [2], in test [3], in test [4], in test [5] and in test [6] was “inactive” each time.

For the molecule `O=C(NNCNNC(=O)c1ccncc1)c1ccncc1`, the Potency entry in test [1], in test [2], in test [3], in test [4], in test [5] and in test [6] was “inactive” each time.

Take `O=C(O)COc1ccc(CCNS(=O)(=O)c2ccccc2)s1`: the Potency result in test [1], in test [2], in test [3], in test [4], in test [5] and in test [6] was “inactive” each time.

For the molecule `CC(C)(C)NC[C@H](O)COc1ccccc1C1CCCC1`, the Potency entry in test [1], in test [5] and in test [6] was “inactive” each time. Besides, the Potency in test [2] is 6.39 µM (active); in test [3], 10.1 µM (active); in test [4], 10.1 µM (active).

Turning to `CCCC1C(=O)N2C(N(C)C)=Nc3ccc(C)cc3N2C1=O` (stereo unspecified), the Potency result in test [1], in test [2], in test [3], in test [4], in test [5] and in test [6] was “inactive” in each case.

With `C/C(=C(\CCOC(=O)c1ccccc1)SS/C(CCOC(=O)c1ccccc1)=C(/C)N(C=O)Cc1cnc(C)nc1N)N(C=O)Cc1cnc(C)nc1N`, the Potency result in test [1], in test [5] and in test [6] was “inactive” throughout. The Potency in test [2] is 10.6 µM (active); in test [3], 23.7 µM (active); in test [4] it was 26.6 µM (active).

For the molecule `CCN(CC)CCOC(=O)c1ccc(N)cc1Cl`, the Potency entry in test [1], in test [2], in test [3], in test [4], in test [5] and in test [6] was “inactive” throughout.

With `CC(C)CN(C[C@@H](OP(=O)(O)O)[C@H](Cc1ccccc1)NC(=O)O[C@H]1CCOC1)S(=O)(=O)c1ccc(N)cc1`, the Potency result in test [1], in test [2], in test [3], in test [4], in test [5] and in test [6] was “inactive” throughout.

Turning to `CC1(O)CCC(C(C)(C)O)CC1` (stereo unspecified), the Potency result in test [1], in test [2], in test [3], in test [4], in test [5] and in test [6] was “inactive” in each case.

Consider `c1cnc2cc3c(cc2n1)[C@@H]1CNC[C@H]3C1`, for which the Potency entry in test [1], in test [2], in test [3], in test [4], in test [5] and in test [6] was “inactive” each time.

`COC(=O)CCC(=O)CN`: the Potency entry in test [1], in test [2], in test [3], in test [4], in test [5] and in test [6] was “inactive” throughout.

For the molecule `C/C=C(/CC[C@@H](C)[C@H]1CC[C@H]2C3=CC[C@H]4[C@H](C)[C@@H](O)CC[C@]4(C)[C@H]3CC[C@]12C)C(C)C`, the Potency entry in test [1], in test [2], in test [3], in test [4], in test [5] and in test [6] was “inactive” in each case.

As to `CCOC(=O)Oc1c(OC)cc(C(=O)O[C@@H]2C[C@@H]3CN4CCc5c([nH]c6cc(OC)ccc56)[C@H]4C[C@@H]3[C@H](C(=O)OC)[C@H]2OC)cc1OC`, the Potency entry in test [1], in test [5] and in test [6] was “inactive” each time. For the same molecule, the Potency in test [2] was 10.1 µM (active); in test [3], 11.4 µM (active); in test [4] it was 12.7 µM (active).

With `CCCCCCCCCCCCCCCCCC(=O)[O][Al]`, the Potency result in test [1], in test [2], in test [3], in test [4], in test [5] and in test [6] was “inactive” throughout.

For `COc1ccc2cc([C@H](C)CO)ccc2c1`, the Potency result in test [1], in test [2], in test [3], in test [4], in test [5] and in test [6] was “inactive” each time.

With `CCC(C)C(C(=O)OCC[N+](C)(CC)CC)c1ccccc1` (stereo unspecified), the Potency result in test [1], in test [5] and in test [6] was “inactive” each time. In addition, the Potency in test [2] is 29.8 µM (active); in test [3] it was 29.8 µM (active); in test [4], 26.6 µM (active).

With `CCCOc1ccc2nc(NC(=O)OC)sc2c1`, the Potency result in test [1], in test [5] and in test [6] was “inactive” throughout. The Potency in test [2] was 2.37 µM (active); in test [3], 2.66 µM (active); in test [4] it was 3.35 µM (active).
